From PubChem BioAssay
MARV entry inh = inhibitors of Marburg virus binding or entry into cells | actives 6.5% (n = 18,000) | Potency, µM (doses to about 49.2 µM), without a hit: at the top dose activity change, negative = inhibition, hits mostly inhibitors | Marburg virus pseudotype entry/binding inhibition, cell-based
Lassa entry = blocks Lassa virus binding or cell entry; Lassa virus pseudotyped entry inhibition, cell-based qHTS; actives 4.1% (n = 18,000); Potency, µM (series often up to 49.2 µM), without a hit: at the highest dose activity change, negative = inhibition, usual class: inhibitors; AID 720533
Active calls of the source: *; ? = inconclusive; . = not tested or not shown; ! = not active in a repeat; [ ] = dose if it differs, or a comment. Rows were chosen to be rich in hits. Some 7.1% of all compounds tested hit in one or more screens of this group. Calls come from the whole dose curve; tested in HEK293 cells. % is set by controls: 0 for no effect and ±100 for the full control effect; potency is the fitted concentration of half-maximal effect.

SMILES | MARV entry inh | Lassa entry
CC#CCN1c2ccccc2[C@]23CCC(=O)N(Cc4ccco4)C2=NC(C(=O)OC)=C(C(=O)OC)[C@H]13 | ? | -19.8%[8.59 µM]
O=C(Nc1cccc(Cl)c1)OCC#CCCl | 11.2µM* | -29.3%
Cc1ccccc1-c1cnc(-c2ccncc2)nc1C1CCCN(Cc2ccccc2O)C1 (centres undefined) | ? | -27.8%
CCOC(=O)Nc1ccc2c(c1)N(C(=O)CN(C)C)c1ccccc1CC2 | 39.8µM* | ?
Cc1cnc(C)c(-c2ccc(F)c3c2OC(CNC(=O)/C=C/c2cccs2)C3)n1 (centres undefined) | -27.2% | ?
CCC1(C2CCN(Cc3cc4ccccc4o3)CC2)NC(=O)N(CC2COc3ccccc3O2)C1=O (centres undefined) | 31.6µM* | -30.0%
CN1CCc2c(c3ccccc3n2Cc2ccccc2)C1 | 17.8µM* | ?
COCC(C)NCc1cc2ccc(OC)cc2nc1N1CCN(c2ccc(F)cc2)CC1 (centres undefined) | 11.2µM* | ?
O=C(C=Cc1ccccc1)Nc1cccc(C(=O)NCCCCc2ccccc2)c1 | ? | 9.4%
C#CCN1C(=O)[C@]2(O[C@H](COc3ccccc3)CC3=C2CCC3)c2ccccc21 | -41.4%[8.59 µM] | .
CCCCCCCc1cc2ccc(F)cc2c2c(C(=O)OC)c(C(=O)OC)c(C(=O)OC)n12 | ? | -5.0%[8.59 µM]
CC(C)C[C@@H]1NC(=O)[C@H](CCCN)NC(=O)[C@H](C(C)C)NC(=O)[C@@H]2CCCN2C(=O)[C@@H](Cc2ccccc2)NC(=O)[C@H](CC(C)C)NC(=O)[C@H](CCCN)NC(=O)[C@H](C(C)C)NC(=O)[C@@H]2CCCN2C(=O)[C@@H](Cc2ccccc2)NC1=O | ? | 31.6µM*
N[C@@H](Cc1ccc(O)c(O)c1)C(=O)O | 7.94µM*! | ?
C=C(CCN1C=C(C(C)=O)C(c2ccccc2)NC1=O)c1ccccc1 (centres undefined) | ? | -7.6%[8.59 µM]
c1ccc2c(N3CCCCCC3)nc(CN3CCCCC3c3nccs3)nc2c1 (centres undefined) | ? | -22.7%
CC(C)(C)c1ccc(C(=O)CCCN2CCC(OC(c3ccccc3)c3ccccc3)CC2)cc1 | -67.5% | 8.91µM*
CC[C@@H](C)[C@H](NS(=O)(=O)c1ccc(F)cc1Br)C(=O)OC | 22.0% | 4.6%
COc1ccc(CN2CCOc3ccc(CN4CCC(O)(c5cccnc5)CC4)cc3C2)cc1OC | ? | -4.4%
O=S1(=O)c2cccc(Cl)c2OC[C@H](c2ccccc2)N1Cc1cccc(F)c1 | -49.5% | .
COc1ccc([C@]23Cc4cc(OC)c(OC)cc4[C@H](O2)c2c(c4ccccc4oc2=O)O3)cc1 | 5.0%[8.59 µM] | 22.5%[8.59 µM]
CCCCc1c(O)n(-c2ccccc2)[nH]c1=O | -2.4% | 10µM*
CCN1C(=NCc2ccc3c(c2)OCO3)NC(c2ccccc2)C(C(=O)OC)=C1C (centres undefined) | -18.1%[8.59 µM] | -3.6%[8.59 µM]
C[C@H](O)CON1C(=O)c2ccccc2C1=O | 5.5% | -1.0%
CC(CCN1CCCc2nc(C)c(C)cc21)=NOC[C@@H](O)COCc1ccco1 | ? | -16.9%[8.59 µM]
O=C1NC(=O)c2c1c1c3ccccc3[nH]c1c1[nH]c3ccccc3c21 | ? | -16.5%
SMILES | MARV entry inh | Lassa entry
COc1ccc([C@H]2Sc3ccccc3N(CCN(C)C)C(=O)[C@H]2OC(C)=O)cc1 | -15.4%[17.8 µM] | ?
CCOC(=O)CN1C(=O)[C@]2(O[C@H](C)CC3=CCCC32)c2c(Br)cccc21 (some centres undefined) | ? | -7.3%[8.59 µM]
COC(=O)[C@]12C[C@@H]3CCN(C(=O)N[C@@H]1c1ccccc1)[C@@]32C | 75.7%[8.59 µM] | .
O=C1C(SCCO)=C(SCCO)C(=O)c2ccccc21 | 3.55µM* | 8.91µM*
COC(=O)C[C@](O)(CCCC(C)(C)O)C(=O)O[C@@H]1C(OC)=CC23CCCN2CCc2cc4c(cc2[C@H]13)OCO4 (some centres undefined) | ? | 22.4µM*
COc1cc(C=NNc2ncnc3c2cnn3-c2ccccc2)ccc1O | 14.1µM* | ?
C(#CCN1CCCC1)CN1CCCC1 | 8.91µM* | ?
CC12C(=O)OC(=O)C1(C)C1CCC2O1 (centres undefined) | 3.55µM* | 2.82µM*
COC1=C[C@H](C(=O)NCCNC(C)=O)[C@@]2(C)Cc3ccccc3[C@@H]2CC1=O | -20.2%[8.59 µM] | .
N#Cc1ccc(OCc2cn(CC(=O)c3ccc(O)cc3)nn2)cc1 | 13.6% | -15.1%
CCC1CN2CCc3cc(OC)c(OC)cc3C2CC1CC1NCCc2cc(OC)c(OC)cc21 (centres undefined) | 5.01µM* | 5.62µM*
NC(N)=NCCNS(=O)(=O)c1cccc2cnccc12 | 4.7% | 15.0%
CC1(C)C(=O)NC2=C1C(=O)C(=O)c1ccccc12 | 3.98µM* | 12.6µM*
C#CCN1C(=O)[C@]2(OCCC=C[C@@H]2C)c2cc(OC)ccc21 | 9.1%[8.59 µM] | 5.0%[8.59 µM]
CCCCCCCCNS(=O)(=O)CCNCc1ccccc1 | 20.7% | 31.7%
Clc1ccc2c(c1)N=C(N1CCNCC1)c1ccccc1N2 | 10µM* | ?
C[C@@H]1C(c2ccccc2)=CC(=O)c2nc3ccccc3cc2[C@@H]1C(=O)N1CCCC1 | -10.4%[8.59 µM] | -2.8%[8.59 µM]
CCN1C(=NCc2ccco2)N[C@@H](CCc2ccccc2)[C@H](C(=O)OC)[C@H]1C | 33.1%[8.59 µM] | 42.8%[8.59 µM]
C/C=C(/C)C(=O)O[C@H]1C(C)=C2[C@H]([C@@H]1OC(=O)CCCCCCC)[C@@](C)(OC(C)=O)C[C@H](OC(=O)CCC)[C@@]1(O)[C@H]2OC(=O)[C@@]1(C)O | 22.4µM* | 44.7µM*
COC(=O)C[C@@](O)(CCC(C)(C)O)C(=O)O[C@@H]1C(OC)=C[C@]23CCCN2CCc2cc4c(cc2[C@@H]13)OCO4 | 0.1µM* | 0.112µM*
CN(C)CCCc1cc(C(=O)Nc2ccc(-c3ccncc3)cc2)ccc1O | 6.31µM* | 35.5µM*!
CC[C@@H](c1ccccc1)n1c(=O)n2n(c1=O)[C@H]1[C@H](O)[C@@H]3O[C@H]3C(=NOCc3ccccc3)[C@H]1CC2 | ? | 6.4%[8.59 µM]
CCOc1ccc2nc3cc(N)ccc3c(N)c2c1 | 1.8% | 21.7%
O=C(O)Cc1ccc(CCNS(=O)(=O)c2ccc(Cl)cc2)cc1 | 8.8% | 4.4%
Cn1cc(C2=C(c3cn(CCCSC(=N)N)c4ccccc34)C(=O)NC2=O)c2ccccc21 | 15.8µM* | 17.8µM*
SMILES | MARV entry inh | Lassa entry
COc1ccc(O[C@@H]2[C@H](O)CO[C@@H]2C=CC#Cc2ccccc2)cc1 | 7.5%[8.59 µM] | -28.4%[8.59 µM]
C=C1CCC(O)C/C1=C\C=C1/CCCC2(C)C1CCC2C(C)/C=C/C(C)C(C)C (centres undefined) | 26.6% | -29.2%
CCn1c(-c2nonc2N)nc2cnc(Oc3cccc(NC(=O)c4ccc(N(C)C)cc4)c3)cc21 | 15.6% | 18.2%
CN1CCCN(C(c2ccccc2)c2ccc(Cl)cc2)CC1 (centres undefined) | 7.08µM* | 22.4µM*
COc1ccc(C=CNC(=O)Cc2ccc(OC)c(OC)c2)cc1 | 24.4%[8.59 µM] | -5.7%[8.59 µM]
COc1cccc(-c2ccc3ncnc(NC4CCNCC4)c3c2)c1 | ? | 0.2%
NC(Cc1ccccc1)C(=O)O (centres undefined) | -5.5% | 4.7%
O=C1CCCC2=C1[C@H]1O[C@](c3ccsc3)(Cc3c1ccc1ccccc31)O2 | -13.7%[8.59 µM] | 1.8%[8.59 µM]
